From PubChem BioAssay
Pf Dd2 growth – P. falciparum Dd2 growth inhibitors, primary screen, SYBR Green fluorescence, single dose replicates. AID 1159554, 2015. 72 h; hits give low values. activity change, % at 10 µM. actives 2.3% (n = 94,000); in the data active means activity change below about -80%; inconclusive means no clear call, values can overlap the other calls
C diff growth – C. difficile growth inhibitors, primary screen, HTS; AID 1259249, 2017; growth activity, negative = inhibition, % at 16 µg/mL (by protocol); actives 0.25% (n = 86,000); Clostridium difficile clinical isolate growth, OD600, 24 h; hits give low values;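 active means mean growth activity at or below -80% and every replicate also at or below -80%; inconclusive means mean at or below -80% but some replicate above -80%; inactive means mean growth activity above -80%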;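 further: 0% = DMSO wells and -100% = levofloxacin 16 µg/mL wells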
T cruzi growth-1 – T. cruzi intracellular proliferation inhibitors, primary screen, cell-based, beta-gal Tulahuen parasites, NIH3T3 host, luminescence; inhibition, % at 8.34 µM; T. cruzi beta-gal in NIH3T3, GalScreen luminescence, 90 h; actives 5.9% (n = 77,000);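 active means mean inhibition above about 93%, with at least 55% of replicates each passing it, limit read from the data, passing the limit was not always enough; inconclusive means only one of those two conditions holds; inactive means neither condition holds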
T cruzi growth-2 – T. cruzi intracellular proliferation inhibitors, confirmation, cell-based, NIH3T3 host, beta-gal parasite, luminescence, cherry-pick; shares compounds with T cruzi growth-1; T. cruzi beta-gal in NIH3T3, GalScreen luminescence, 90 h; inhibition, % at 8.35 µM; actives 72% (n = 5,600); AID 651739, 2012;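 active means mean replicate inhibition above about 95% and at least 55% of replicates individually reaching it, limit read from the data; inconclusive means only one of the two criteria is met; inactive means neither criterion is met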
T cruzi growth-3 – inhibitors of intracellular T. cruzi replication, confirmation, NIH3T3 host cells, beta-gal parasites, cherry-pick, set 2. shares compounds with T cruzi growth-1. T. cruzi beta-gal in NIH3T3, GalScreen luminescence, 90 h. inhibition, % at 2.09 µM. actives 21% (n = 5,600);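 active means mean inhibition above about 95%, with at least 55% of replicates also reaching it, limit read from the data; inconclusive means meets just one of the two conditions; inactive means meets neither condition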;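 further: plate controls were neutral control median for no effect and positive control median for full effect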
3T3 cytotox – cytotoxicity in mouse NIH/3T3 fibroblasts, confirmation, cytotoxicity control for T. cruzi proliferation inhibitor project, cell-based, cherry-pick, single point. NIH/3T3 viability, CellTiter-Glo ATP luminescence, 90 h. cytotoxicity (signal decrease), % at 8.35 µM. actives 14% (n = 5,600). shares compounds with T cruzi growth-1. AID 651742, 2012;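 active means mean signal decrease across replicates above about 35% based on untreated-well scatter, with enough replicates individually passing, limit read from the data; inconclusive means no rule stated though some were filed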;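 further: 0% = median of neutral control wells and 100% = median of positive control wells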
3T3 cytotox 2 – NIH/3T3 fibroblast cytotoxicity, confirmation, cytotoxicity control, cell-based, cherry-pick, single point, set 2; inhibition, % at 24.9 µM; actives 56% (n = 5,600); shares compounds with T cruzi growth-1; NIH/3T3 viability, CellTiter-Glo ATP luminescence, 90 h;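 active means mean loss of cell viability signal at or above a set limit, and enough replicates individually reaching it; inconclusive means meets only the mean limit or only the replicate share; inactive means meets neither condition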;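 further: 0% = median of neutral control wells and 100% = median of positive control wells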
An asterisk follows results filed as active; ? = inconclusive; . = not tested or not shown. An excerpt weighted towards active compounds, which were near 6.8% of everything screened.

SMILES	Pf Dd2 growth	C diff growth	T cruzi growth-1	T cruzi growth-2	T cruzi growth-3	3T3 cytotox	3T3 cytotox 2
Cc1ccc(S(=O)(=O)Nc2ccc3c(c2)C(=O)N([C@@H](C)CO)C[C@H](C)[C@H](CN(C)S(=O)(=O)c2ccc(C)cc2)OCCCC[C@H](C)O3)cc1	-68	.	104*	105*	84	-12	-8
COc1cccc(-c2ccc([C@@H]3[C@H]4CN(C(=O)c5ccc(F)cc5)CCCCN4[C@H]3CO)cc2)c1	-34	1	89	.	.	.	.
C[C@H](CO)N1C[C@H](C)[C@@H](CN(C)Cc2ccc(C(=O)Nc3ccccc3N)cc2)Oc2ccc(NC(=O)C3CC3)cc2CC1=O	-47	-3	5	.	.	.	.
O=C(c1cccc(F)c1)N1CCCCN2[C@H](CO)[C@H](c3ccc(/C=C/c4ccccc4)cc3)[C@@H]2C1	-73	21	114*	100*	110*	34	99*
CC(C)NC(=O)Nc1cccc2c1O[C@H](CN(C)C(=O)Nc1ccc3c(c1)OCO3)[C@@H](C)CN([C@@H](C)CO)C2=O	16	.	10	.	.	.	.
Cc1noc(C)c1S(=O)(=O)N(C)C[C@@H]1Oc2c(cccc2N(C)C)C(=O)N([C@H](C)CO)C[C@@H]1C	-17	4	2	.	.	.	.
C[C@H](CO)N1C[C@H](C)[C@@H](CN(C)S(=O)(=O)c2ccccc2)Oc2ccc(NC(=O)CCC(F)(F)F)cc2CC1=O	-15	-1	7	.	.	.	.
C[C@@H]1CCCCO[C@@H](CN(C)S(=O)(=O)c2cccs2)[C@@H](C)CN([C@H](C)CO)C(=O)c2cc(NC(=O)CCCCCC(=O)Nc3ccccc3N)ccc2O1	-40	-4	62	.	.	.	.
O=C1CN(S(=O)(=O)c2ccccc2)C[C@H]2[C@@H](c3ccc(C#CCc4ccccc4)cc3)[C@H](CO)N12	-32	10	.	.	.	.	.
C[C@@H]1CN([C@H](C)CO)C(=O)c2cc(N(C)C)ccc2O[C@H]1CN(C)Cc1ccc(Oc2ccccc2)cc1	-24	-7	60	.	.	.	.
C[C@H]1CN([C@@H](C)CO)C(=O)CCCn2cc(nn2)CO[C@H]1CN(C)C(=O)CCCN(C)C	5	.	17	.	.	.	.
O=C(NCC[C@@H]1CC[C@H](NS(=O)(=O)c2ccccc2F)[C@@H](CO)O1)c1ccc(F)cc1	9	.	104*	39	-2	3	1
CN(C)CC(=O)N1[C@H](CO)[C@H](c2ccccc2)C12CN(C(=O)c1cccc(F)c1)C2	19	0	.	.	.	.	.
CO[C@H]1CN(C)C(=O)c2ccc(NC(=O)C3CC3)cc2OC[C@@H](C)N(C(=O)c2cccnc2)C[C@@H]1C	-1	.	109*	-18	-18	-12	-4
COc1ccccc1-c1ccc([C@H]2[C@H](CO)N3CCCCN(C(=O)c4cccnc4)C[C@@H]23)cc1	-15	-7	97*	?	70	?	39*
C[C@@H]1CN([C@@H](C)CO)C(=O)c2cccc(NC(=O)c3ccc(-c4nccs4)cc3)c2O[C@H]1CN(C)S(=O)(=O)c1cccs1	-14	-4	3	.	.	.	.
C[C@@H]1CN([C@H](C)CO)C(=O)c2cc(NC(=O)Nc3ccc4c(c3)OCO4)ccc2O[C@@H]1CN(C)C(=O)Nc1ccccc1	13	-2	36	.	.	.	.
C[C@@H]1CCCCO[C@@H](CN(C)S(=O)(=O)c2ccc(Cl)cc2)[C@@H](C)CN([C@@H](C)CO)C(=O)c2cc(NC(=O)Cc3ccccc3)ccc2O1	-78	2	62	.	.	.	.
CN1C(=O)c2cc(NC(=O)c3ccc(Cl)cc3)ccc2OC[C@@H]2O[C@H](CC(=O)NCc3cccc(F)c3)CC[C@@H]21	-23	11	101*	92	66	43*	34*
C[C@@H]1CCCCO[C@@H](CN(C)Cc2ccc(C(F)(F)F)cc2)[C@@H](C)CN([C@@H](C)CO)C(=O)c2cc(N(C)C)ccc2O1	-16	12	97*	104*	36	13	28*
O=C(CC(F)(F)F)N1C[C@@H]2[C@H](c3ccccc31)[C@H](CO)N2C(=O)CN1CCOCC1	0	-2	20	.	.	.	.
CN(C)CC(=O)Nc1ccc2c(c1)[C@@H]1C[C@H](CC(=O)NCCN3CCCCC3)O[C@H](CO)[C@@H]1O2	35	0	.	.	.	.	.
COc1ccc2c3c([nH]c2c1)[C@@H](CO)N(C(=O)c1ccccc1)CC31CN(C(=O)Nc2cccc(F)c2)C1	-42	13	.	.	.	.	.
C[C@H](CO)N1C[C@H](C)[C@H](CN(C)Cc2ccc(C(F)(F)F)cc2)Oc2c(NC(=O)c3ccncc3)cccc2C1=O	-13	0	?	91	92	20	19
COc1ccc(C#Cc2cnc3c(c2)C(=O)N([C@@H](C)CO)C[C@H](C)[C@H](CN(C)C(=O)Nc2cccc(OC)c2)O3)cc1	-37	17	58	.	.	.	.
SMILES	Pf Dd2 growth	C diff growth	T cruzi growth-1	T cruzi growth-2	T cruzi growth-3	3T3 cytotox	3T3 cytotox 2
C[C@H]1CCCCO[C@H](CN(C)S(=O)(=O)c2ccc(F)cc2)[C@@H](C)CN([C@@H](C)CO)C(=O)c2cc(NC(=O)C3CCCCC3)ccc2O1	-77	0	86	.	.	.	.
O=C(Nc1cccc(F)c1)N1CC(=O)N2[C@H](CO)[C@H](c3ccc(C#CC4CC4)cc3)[C@H]2C1	2	-14	.	.	.	.	.
C[C@@H]1CN([C@H](C)CO)C(=O)c2cc(NS(=O)(=O)c3ccc(Cl)cc3)ccc2O[C@H]1CN(C)C(=O)Nc1ccccc1	17	-7	-10	.	.	.	.
O=C(NCC[C@H]1CC[C@@H](NC(=O)C2CCOCC2)[C@H](CO)O1)c1ccc(F)cc1	12	3	15	.	.	.	.
C[C@@H]1CN([C@@H](C)CO)S(=O)(=O)c2ccc(-c3cccc(C#N)c3)cc2O[C@@H]1CN(C)C(=O)Nc1ccccc1F	-33	3	110*	97*	88	48*	68*
CCCC(=O)Nc1ccc2c(c1)OC[C@@H](C)N(C(=O)CC1CC1)C[C@@H](C)[C@@H](OC)CN(C)C2=O	22	.	33	.	.	.	.
CC(C)NC(=O)N[C@@H]1C[C@@H]2O[C@H](CO)CC[C@@H]2O[C@@H]1CCc1ccc(-c2ccc(F)cc2)cc1	-26	-5	.	.	.	.	.
COc1ccc(C#Cc2ccc([C@H]3[C@H](CO)N4C(=O)CN(C(=O)c5ccc(F)cc5)C[C@@H]34)cc2)cc1	7	36	.	.	.	.	.
C[C@H]1CCCCO[C@@H](CN(C)C)[C@@H](C)CN([C@@H](C)CO)C(=O)c2cc(NS(=O)(=O)c3ccc(F)cc3)ccc2O1	.	0	-1	.	.	.	.
C[C@@H]1CN([C@@H](C)CO)C(=O)c2cc(NS(=O)(=O)c3ccc(Cl)cc3)ccc2O[C@@H]1CN(C)Cc1ccc(C(=O)Nc2ccccc2N)cc1	?	1	106*	108*	55	21	62*
C[C@H](O)C#Cc1ccc([C@H]2[C@H](CO)N3CCCCN(S(=O)(=O)Cc4ccccc4)C[C@@H]23)cc1	-23	3	58	.	.	.	.
